Values joined by “and” are separate entries in the source; they are usually repeats but may differ in a detail not shown here. Equal entries are not always repeated. Inconclusive results are not listed. Active and inactive are the calls of the source.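 How the source made its calls, unless noted: active means compounds whose cell count with miR-34 switched on is under 0.7 times the count with it off; inactive means the rest.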
Key:
[1] = viability loss in pontine glioma line – cell-based, SU-DIPG-XXV, MIPE5.0, CellTiter-Glo, qHTS, dose response (AID 1347065; cut-off not given, nearly all actives have AC50 up to about 26 µM;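 further: cells exposed to compound for 48 hours before ATP readout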); conditions: CellTiter-Glo ATP luminescence
[2] = JHH-DIPG-1 glioma cell viability, MIPE5.0 library, CellTiter-Glo luminescence, qHTS (AID 1347067; cut-off not given, nearly all actives have AC50 up to about 26 µM;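 further: cells exposed to compound for 48 hours before readout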); conditions: JHH-DIPG-1 glioma viability, CellTiter-Glo ATP luminescence
[3] = SU-DIPG-XXV glioma cell viability, MIPE5.0 library, qHTS (AID 1347068; cut-off not given, nearly all actives have IC50 up to about 30 µM)
[4] = sensitizers of A549 cells to miR-34 induction, primary screen, imaging, A549 dox-inducible miR-34, nuclei and caspase counts (AID 1347080); conditions: A549 miR-34 inducible, Hoechst nuclei count, 48 h
[5] = survival rescue of mitochondrial mutant cells in low glucose, primary screen, MELAS cybrids, Rieske KO mouse fibroblasts, CellTiter-Glo (AID 1508586;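 active means mean z-score across replicates of 1.96 or higher in either the MELAS or the Rieske mutant cell line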;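 further: z relative to plate mean and SD of compound and empty wells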)
[6] = biological target: NAD(+) hydrolase SARM1 (Homo sapiens) (UniProt Q6SZW1); assay: SARM1 TIR NADase inhibitors, cell lysate, NAD-Glo luminescence (AID 1508614;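 active means compound whose remaining NAD level is above about 45 nM, limit read from the data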); conditions: SAM-TIR HEK293T lysate NADase, at 1 µM, stronger effect = higher value
Sequence of NAD(+) hydrolase SARM1 (Homo sapiens) (Q6SZW1 whole entry, looked up, the tested form may be a part): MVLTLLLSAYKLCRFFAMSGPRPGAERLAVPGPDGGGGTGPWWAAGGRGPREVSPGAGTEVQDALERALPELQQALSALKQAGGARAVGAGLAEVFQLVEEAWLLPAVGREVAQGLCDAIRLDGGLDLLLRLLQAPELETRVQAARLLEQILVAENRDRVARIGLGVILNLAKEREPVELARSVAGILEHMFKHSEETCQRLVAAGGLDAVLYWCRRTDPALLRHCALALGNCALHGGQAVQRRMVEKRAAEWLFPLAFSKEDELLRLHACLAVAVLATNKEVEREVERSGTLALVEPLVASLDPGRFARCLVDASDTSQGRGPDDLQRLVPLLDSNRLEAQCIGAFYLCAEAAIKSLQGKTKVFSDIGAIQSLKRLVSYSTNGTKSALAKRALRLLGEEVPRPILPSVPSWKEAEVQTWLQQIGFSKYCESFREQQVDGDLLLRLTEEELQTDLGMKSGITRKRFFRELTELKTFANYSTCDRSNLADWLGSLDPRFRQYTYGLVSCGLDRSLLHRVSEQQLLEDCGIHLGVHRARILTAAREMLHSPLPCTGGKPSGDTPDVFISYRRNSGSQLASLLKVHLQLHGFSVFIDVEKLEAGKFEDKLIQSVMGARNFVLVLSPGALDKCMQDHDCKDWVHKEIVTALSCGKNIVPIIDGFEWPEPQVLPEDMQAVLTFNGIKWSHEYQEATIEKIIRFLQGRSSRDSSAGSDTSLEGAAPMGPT

[7] = biological target: Mitogen-activated protein kinase 7 (Homo sapiens) (UniProt Q13164); assay: ERK5 transactivation activators in reporter cells, primary screen, cell-based, HTS (AID 1508626;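 active means luciferase signal above three times the same-plate solvent-only control wells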;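 further: luciferase driven by Gal4-ERK5 fusion binding five Gal4 sites before minimal TATA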); conditions: HeLa Gal4-ERK5 transactivation, 18 h, at 5 µM, stronger effect = higher value
Sequence of Mitogen-activated protein kinase 7 (Homo sapiens) (Q13164 whole entry, looked up, the tested form may be a part): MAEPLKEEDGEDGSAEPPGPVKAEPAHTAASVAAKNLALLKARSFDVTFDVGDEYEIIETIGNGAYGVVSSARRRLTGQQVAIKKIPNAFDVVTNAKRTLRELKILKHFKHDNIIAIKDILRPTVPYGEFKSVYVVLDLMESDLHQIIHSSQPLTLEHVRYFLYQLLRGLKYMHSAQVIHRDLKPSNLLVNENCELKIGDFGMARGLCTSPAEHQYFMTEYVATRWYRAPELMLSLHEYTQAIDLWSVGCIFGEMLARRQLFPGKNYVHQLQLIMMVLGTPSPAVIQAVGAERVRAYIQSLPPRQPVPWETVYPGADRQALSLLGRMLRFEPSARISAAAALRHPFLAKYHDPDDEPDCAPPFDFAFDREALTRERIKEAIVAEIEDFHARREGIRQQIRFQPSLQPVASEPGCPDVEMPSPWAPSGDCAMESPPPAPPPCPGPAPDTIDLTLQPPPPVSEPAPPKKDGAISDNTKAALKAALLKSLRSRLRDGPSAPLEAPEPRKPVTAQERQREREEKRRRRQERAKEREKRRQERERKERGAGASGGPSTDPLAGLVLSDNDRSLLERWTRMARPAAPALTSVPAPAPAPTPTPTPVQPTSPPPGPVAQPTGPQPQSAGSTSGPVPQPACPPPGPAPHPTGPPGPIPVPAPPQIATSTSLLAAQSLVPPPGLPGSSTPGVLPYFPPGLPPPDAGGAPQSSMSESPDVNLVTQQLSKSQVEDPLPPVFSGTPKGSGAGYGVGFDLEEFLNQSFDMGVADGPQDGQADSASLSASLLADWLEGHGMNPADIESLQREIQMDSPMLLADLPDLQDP

[8] = viability rescue of complex I mutant cybrids, primary screen, cell-based, galactose medium, ATP luminescence (AID 1645843;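 active means z-score of at least 1.8 in each of two replicates, scored against plate mean and spread of sample wells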;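 further: positive z means more ATP and so rescue of galactose-driven cybrid death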); conditions: complex I mutant cybrid cells, 72 h, stronger effect = higher value
[9] = SU-DIPG-VI glioma cell viability, MIPE4.0 library, CellTiter-Glo luminescence, qHTS (AID 1347066; cut-off not given, nearly all actives have AC50 up to about 30 µM;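 further: cells exposed to compound for 48 hours before readout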); conditions: CellTiter-Glo ATP luminescence
[10] = phospholipid biosynthesis inhibitors in animal cells, primary screen, cell-based, LOPAC library, screen 4 (AID 1347384; call rule not given here); conditions: phospholipid biosynthesis inhibition screen, at 10 µM
[11] = LFS_MB_P medulloblastoma growth inhibition, cell-based, chromothripsis tumors, cisplatin or BGB combos (AID 1671449; in the data active means inhibition above about 80%;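 further: cells exposed for 96 hours; 0% = vehicle DMSO and 100% = killing by high DMSO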); conditions: LFS_MB_P medulloblastoma cells
[12] = HDN33 neuroblastoma growth inhibition, cell-based, chromothripsis tumors, cisplatin or BGB combos (AID 1671450; in the data active means inhibition above about 80%;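 further: cells exposed to compound for four days; 0% = vehicle DMSO and 100% = cell killing by high DMSO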); conditions: HDN33 neuroblastoma cells, stronger effect = higher value
[13] = ICB984 medulloblastoma cell growth inhibition, synergistic combos for chromothripsis tumors, cisplatin or BGB combos (AID 1671451; call rule not given here;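 further: cells exposed for 96 hours before readout; 0% = vehicle DMSO and 100% = killing by high DMSO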); conditions: ICB984 medulloblastoma cells, drug combinations, stronger effect = higher value
[14] = LFS_MB_1R medulloblastoma cell growth inhibition, synergistic combos for chromothripsis tumors, cisplatin or BGB combos (AID 1671452; in the data active means inhibition above about 80%;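 further: cells exposed for 96 hours before readout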); conditions: LFS_MB_1R medulloblastoma cells, stronger effect = higher value
[15] = HTB85 osteosarcoma cell growth inhibition, synergistic combos for chromothripsis tumors, BGB or cisplatin IC20 combos (AID 1671453; in the data active means inhibition above about 80%;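 further: cells exposed for 96 hours before readout; 0% = vehicle DMSO and 100% = high DMSO killing control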); conditions: HTB85 osteosarcoma cells, drug combinations, stronger effect = higher value
[16] = CRL2098 osteosarcoma cell growth inhibition, synergistic combos for chromothripsis tumors, BGB or cisplatin IC20 combos (AID 1671454; in the data active means inhibition above about 80%;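 further: cells exposed for 96 h before readout; 0% = vehicle DMSO and 100% = killing by high DMSO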); conditions: CRL2098 osteosarcoma cells, drug combinations, stronger effect = higher value
[17] = HD-MB03 medulloblastoma cell growth inhibition, synergistic combos for chromothripsis tumors, BGB or cisplatin IC20 combos (AID 1671455; in the data active means inhibition above about 83%;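 further: 0% = vehicle DMSO and 100% = high DMSO as cytotoxic control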); conditions: HD-MB03 medulloblastoma cells, stronger effect = higher value
[18] = stronger effect = lower value, cell number ratio, induced over uninduced
[19] = measured here: relative caspase fold change +Dox/-Dox
[20] = measured here: total cells with miR-34 induction, stronger effect = lower value
[21] = measured here: total cells without miR-34 induction
[22] = MELAS cybrid survival, CellTiter-Glo 48 h, stronger effect = higher value
[23] = Rieske KO mouse fibroblast survival, CellTiter-Glo 72 h
[24] = measured here: combination with BGB IC40, at 0.05 µM

SMILES: CN(Cc1cc(Br)cc(Br)c1N)C1CCCCC1
- AC50 [1]: 16.6 µM (active)
- AC50 [2]: 26.3 µM (active)
- outcome [3]: inactive
- fold change [4, 18]: 0.928 (inactive) and 0.903 (inactive) and 0.881 (inactive)
- fold change [4, 19]: 0.942 and 3.08 and 1.05
- cell count [4, 20]: 8160 and 11000 and 9390
- cell count [4, 21]: 8790 and 12200 and 10700
- z-score [5, 22]: -0.2 (inactive) and -0.238 (inactive) and -0.0697 (inactive)
- z-score [5, 23]: 0.932 and -0.166 and 0.184
- remaining NAD [6]: 10 nM (inactive)
- luciferase signal [7]: 56 AU (inactive)
- z-score [8]: -1.71 (inactive)

SMILES: Oc1ccc(OCc2ccccc2)cc1
- outcome [1]: inactive
- outcome [9]: inactive
- outcome [2]: inactive
- fold change [4, 18]: 0.78 (inactive) and 0.903 (inactive)
- fold change [4, 19]: 1.95 and 0.958
- cell count [4, 20]: 2470 and 5720
- cell count [4, 21]: 3170 and 6340
- z-score [5, 22]: -0.263 (inactive) and 1.74 (inactive)
- z-score [5, 23]: 0.599 and -0.357
- remaining NAD [6]: 10 nM (inactive)
- luciferase signal [7]: 64 AU (inactive)

SMILES: O=NN(CCCl)C(=O)NCCCl
- outcome [1]: inactive
- outcome [2]: inactive
- outcome [3]: inactive
- fold change [4, 18]: 0.948 (inactive) and 0.902 (inactive)
- fold change [4, 19]: 1.47 and 4.57
- cell count [4, 20]: 8130 and 9540
- cell count [4, 21]: 8570 and 10600
- outcome [10]: inactive
- remaining NAD [6]: 10 nM (inactive)
- luciferase signal [7]: 204 AU (inactive)
- z-score [8]: -0.84 (inactive)
- inhibition ([11]; at 0.5 µM, stronger effect = higher value): -2.88% (inactive)
- inhibition ([11]; measured here: combination with BGB IC20, at 0.005 µM): -4.26%
- inhibition ([11]; measured here: combination with BGB IC40, at 0.005 µM): -31.6%
- inhibition [11, 24]: -3.31%
- inhibition ([11]; measured here: combination with cisplatin, at 0.5 µM, stronger effect = higher value): 2.24%
- inhibition ([11]; measured here: combination with cisplatin, at 5 µM, stronger effect = higher value): -36.8%
- inhibition ([12]; BGB combo, at 5 µM): -14.5%
- inhibition ([12]; at 0.5 µM): 6.29% (inactive)
- inhibition ([12]; cisplatin combo, at 5 µM): -3.04%
- inhibition ([12]; measured here: with BGB IC20 combination, at 0.5 µM): 11.2%
- inhibition ([12]; measured here: with cisplatin IC20 combination, at 0.5 µM): -4.17%
- inhibition ([12]; single agent, at 5 µM): -8.15%
- inhibition ([13]; BGB IC20 combo, at 0.005 µM): 5.44%
- inhibition ([13]; BGB IC40 combo, at 0.005 µM): -42.6%
- inhibition ([13]; BGB IC40 combo, at 0.05 µM): -39%
- inhibition ([13]; at 0.5 µM): -40.7% (inactive)
- inhibition ([13]; cisplatin combo, at 0.05 µM): -44.5%
- inhibition ([13]; cisplatin combo, at 0.5 µM): -65.9%
- inhibition ([13]; cisplatin combo, at 5 µM): -35.2%
- inhibition ([13]; measured here: 5 uM single agent, at 5 µM): -15.7%
- inhibition ([14]; at 0.5 µM): -12.2% (inactive)
- inhibition [14, 24]: -13.6%
- inhibition ([14]; measured here: combination with cisplatin, at 0.5 µM): 10.3%
- inhibition ([14]; measured here: combination with cisplatin, at 5 µM): -12%
- inhibition ([15]; at 0.5 µM): -10.6% (inactive)
- inhibition ([15]; measured here: with BGB IC20, at 0.5 µM): -23%
- inhibition ([15]; measured here: with BGB IC20, at 5 µM): 17.7%
- inhibition ([15]; measured here: with cisplatin IC20, at 0.5 µM): -10.4%
- inhibition ([15]; measured here: with cisplatin IC20, at 5 µM): 11.5%
- inhibition ([15]; single agent, at 5 µM): 11%
- inhibition ([16]; at 0.5 µM): -22.8% (inactive)
- inhibition ([16]; measured here: combination with BGB at IC20, at 0.5 µM): -7.62%
- inhibition ([16]; measured here: combination with cisplatin at IC20, at 0.5 µM): 2.1%
- inhibition ([17]; at 0.5 µM): -9.81% (inactive)
- inhibition ([17]; measured here: combo with BGB at IC20, at 0.5 µM): -13.2%
- inhibition ([17]; measured here: combo with cisplatin at IC20, at 0.5 µM): -3.83%

From PubChem BioAssay
